# Sampled rows, rich in hits. Any-hit rate of the full collection: about 19%.
# HT1080 IDH1KD tx: HT-1080 IDH1 knockdown cell toxicity (counter line); Potency, µM (top dose mostly 46.1 µM), without a hit: at the top dose activity, negative = toxicity, hits mostly cytotoxic; 360,000 tested, 2% active; HT-1080 IDH1 knockdown viability, ATP luminescence, 48 h;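 also: potency is read from the fitted curve at half-maximal effect; 0% = DMSO wells and -100% = cell-free medium wells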
#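 Knockdown cells (IDH1KD HT-1080) received compounds 2 h after plating at 750 cells/well and were kept 48 h at 37 °C in 5% FBS RPMI. A CellTiter-Glo luminescence read gave % activity for curve fitting.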
# ELG1 DNA repair: ELG1-dependent DNA repair inhibition; HEK293T ELG1-luciferase reporter, luminescence, 16 h; DNA damage induced by 5-fluorouridine; Potency, µM (highest dose often 46.1 µM), for the others: at the top dose activity change, negative = inhibition, most hits filed as inhibitors; 330,000 tested, 2.3% active; AID 504467; also: potency is read from the fitted curve at half-maximal effect; nearly all actives have a fitted effect of over 55% in size
#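 Cells (2,000 per well) received 5-fluorouridine plus test compound or DMSO and were incubated 16 hr at 37 °C, 5% CO2. Luciferase activity was read by luminescence 30 min after ONE-Glo addition; signal suppression marked inhibition of damage-induced ELG1 function.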
# IL-1B inflam inh: inhibitors of inflammasome signaling (IL-1 beta secretion); THP-1 LPS/ATP IL-1B secretion, AlphaLISA, 16 h; active compounds read low; 360,000 tested, 4.7% active; activity change, % at 57.5 µM; in the data active = activity change below about -50%; inconclusive = mostly about -30% to -49%
#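 THP-1 cells pretreated 1 hr with compounds (up to 57.5 uM final), then stimulated with LPS (250 ng/mL final) plus ATP (1.25 mM final); secreted IL-1B measured by AlphaLISA after 16 hr, decreased signal indicating inhibition.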
# DT40 TDP1 no CPT: qHTS for Inhibitors of human tyrosyl-DNA phosphodiesterase 1 (TDP1): qHTS in cells in absence of CPT. DT40 Tdp1-/- hTDP1 cells, no CPT, ATP luminescence, 48 h. 420,000 tested, 15% active. Potency, µM (doses to about 46.2 µM), inactives show at the top dose activity change, negative = growth inhibition, most hits filed as inhibitors. AID 686978, 2013; also: potency is read from the fitted curve at half-maximal effect; nearly all actives have a fitted effect of over 55% in size
#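 Camptothecin absent (DMSO only). Human TDP1-complemented DT40 knockout cells, 400 cells/well, 37 °C for minimum 48 hr; ATP measured via CellTiter-Glo, 30 min dark incubation, luminescence.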
# HT1080NT lethal: kills 2HG-producing HT-1080-NT fibrosarcoma cells. Potency, µM (top dose mostly 46.1 µM), without a hit: at the top dose activity, negative = less viability, hits mostly cytotoxic. 360,000 tested, 1.6% active. HT-1080-NT fibrosarcoma viability, CellTiter-Glo ATP luminescence, 48 h;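 also: NT is the 2HG producing partner of a matched IDH1 knockdown line; potency is read from the fitted curve at half-maximal effect; 0% = DMSO-treated cells and -100% = media-only wells without cells; nearly all actives have a fitted effect of over 55% in size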
#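 Read-out is CellTiter-Glo luminescence after 10 minutes at room temperature, following 48 hours' compound treatment of HT-1080-NT cells (750 cells/well, RPMI, 5% FBS, 37 degrees C).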
# DT40 TDP1 CPT: DT40-hTDP1 cell growth loss with CPT. chicken DT40 Tdp1-/-;hTDP1 cells + 20 nM CPT, ATP luminescence, 48 h. Potency, µM (series often up to 46.2 µM), inactives show at the top dose activity change, negative = growth inhibition, usual class: inhibitors. 420,000 tested, 12% active; also: potency is read from the fitted curve at half-maximal effect; nearly all actives have a fitted effect of over 55% in size
#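 Cell growth measured by CellTiter-Glo luminescence after a minimum 48 h, 37 C compound exposure with 20 nM CPT in Tdp1-knockout DT40 cells stably expressing hTDP1, seeded 400/well; qHTS titration format.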
# * marks the source's active call; other numbers are inactive results; ? = inconclusive; nt = not tested or not shown. Unless noted, calls follow the shape of the dose curve; as a rule, active = well fitted curve in the direction sought with a large enough effect; inconclusive = small, poorly fitted or top-dose-only effect, or another doubt; inactive = no such curve, though single readings can be large; an effect the other way counts as inactive or inconclusive. Unless noted, % is scaled to controls: 0 for no effect and ±100 for the full control effect.
SMILES,HT1080 IDH1KD tx,ELG1 DNA repair,IL-1B inflam inh,DT40 TDP1 no CPT,HT1080NT lethal,DT40 TDP1 CPT
CCCCCC(=O)N=Nc1c(O)[nH]c2ccc([N+](=O)[O-])cc12,?,5%,11,?,25%,0%
CC(O)CNCCCCOc1ccc(OCc2ccccc2)cc1 (stereo not given),-24%,?,-56*,?,?,23µM*
Cc1ccc(S(=O)(=O)N2CCN(c3nc(-c4ccnnc4)nc4ccccc34)CC2)cc1,11%,nt,nt,16µM*,4%,?
COc1ccc2sc(N(Cc3cccnc3)C(=O)C3CCCCC3)nc2c1,nt,nt,nt,23µM*,nt,13µM*
Cc1cc(NC(=O)CSc2nccn2-c2cccc(Cl)c2)no1,11%,0%,6,-29%,0%,-7%
O=C(CSc1nnc2ccccn12)N1CCc2ccccc21,22%,?,-7,-4%,14%,0%
Cc1cccc(/C=C2/Sc3ccc(C(=O)NCCCN4CCOCC4)cc3NC2=O)c1,nt,-12%,nt,nt,nt,nt
COc1ccccc1NC(=O)COc1ccc(C(F)(F)F)cc1[N+](=O)[O-],-17%,nt,3,18µM*,-2%,?
COC(=O)C1=CN(c2ccc(OC)cc2)C(N)=C(C#N)C1c1cccc2ccccc12 (stereo not given),?,nt,16,5.2µM*,?,5.8µM*
CN(C)CCCN(C(=O)c1sc2ccccc2c1Cl)c1nc2c(F)cccc2s1,4%,?,-8,?,-2%,-23%
O=C(COc1ccc(Br)cc1)NCCCNC(=O)c1ccncc1,21%,13%,-11,14%,22%,-11%
Cc1ccc(NC(=O)Cn2cc(C(=O)C3CC3)c3ccccc32)cc1,-2%,13%,7,1%,-10%,-8%
CC(C)=CCn1c2ccc(NC(=S)NC3CC3)cc2c(=O)n1C,11%,nt,30,-29%,20%,-14%
Cc1ccccc1NC(=O)Nc1ccccc1C(N)=O,-1%,10%,-10,?,0%,10µM*
Cc1ccc(-n2cc(CN3CCC(CO)(Cc4cccc(C(F)(F)F)c4)CC3)cn2)cc1,18µM*,7%,-112*,21µM*,23µM*,9.2µM*
O=C(Cc1n[nH]c(=O)c2ccccc12)N1CCN(S(=O)(=O)c2ccc(F)c(Cl)c2)CC1,0%,-18%,-3,-22%,-20%,-8%
CCc1ccccc1NC(=O)CNC(=O)CCNC(=O)Nc1ccccc1,21%,-1%,-5,-5%,2%,6%
COC(=O)c1nn(-c2ccc(OC)cc2)c(=O)cc1O,0%,?,15,-1%,2%,17%
Cc1ccc(C(=O)NC(=S)NCC2CCCO2)cc1Br (stereo not given),-3%,?,10,29µM*,-1%,?
CN1CCN(C(=O)CCN2C(=O)/C(=C\c3ccccc3F)SC2=S)CC1,?,2%,-51*,?,-13%,-104%
O=C(NCc1cccc(Cl)c1)c1cc(COc2ccc3ncccc3c2)on1,-21%,?,?,21µM*,-20%,16µM*
C#CCN(C[C@@H]1[C@@H](OC(=O)NCc2ccc(OC)c(OC)c2)[C@@H](OC(=O)NCc2ccc(OC)c(OC)c2)Cn2c(=O)n(CCCCCC)c(=O)n21)S(=O)(=O)c1ccc(C)cc1,11%,nt,-3,-28%,0%,6%

# Assay outcomes as filed in PubChem BioAssay.
